The full ranking holds about 35,000 sequences; the median of “fluorescence intensity (a.u.)” is about 10,000, and the highest 2% start at about 52,000. The list comes from a sample in which the highest values are over-represented; it also holds similar and randomly drawn sequences.
These sequences were tested against T1, OsWOX13 (Oryza sativa, UniProt Q5QMM3 1-267) (assay: protein-binding microarray (RPBM); PBS, 2% BSA, 51.3 ng/ul salmon testes DNA, 50 uM zinc acetate, 200 nM TF, 25 C, 1 h; high values mean tight binding). Conditions: protein: recombinant; tags: N-terminal polyhistidine and DsRed monomer fusion (pET32a); label: CyDye5-dUTP incorporated in the synthesized complementary strand; 3' TTTTT single-stranded linker to array surface; dsDNA, one strand shown.
T1 sequence: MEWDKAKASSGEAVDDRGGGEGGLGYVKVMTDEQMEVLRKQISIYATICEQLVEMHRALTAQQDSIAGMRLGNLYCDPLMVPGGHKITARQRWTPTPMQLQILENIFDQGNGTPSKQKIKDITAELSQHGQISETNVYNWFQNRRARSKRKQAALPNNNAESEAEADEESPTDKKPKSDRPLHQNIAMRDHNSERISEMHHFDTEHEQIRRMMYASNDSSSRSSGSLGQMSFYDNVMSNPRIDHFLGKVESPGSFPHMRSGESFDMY
Summary of the method: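 Binding signal here means per-feature fluorescence intensity in arbitrary units. The values were read on an Axon 4000B scanner after a custom Agilent array, double-stranded by primer extension with Cy5-dUTP, was incubated with 200 nM protein at 25 °C for 1 h in PBS with 2% BSA, salmon testes DNA and 50 µM zinc acetate, then washed. The proteins were transcription factors with an N-terminal polyhistidine tag and DsRed, expressed in E. coli BL21-CodonPlus and purified on Ni–NTA.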

Row | Sequence | binding signal
1 | GATTGATGCAATTTAAATTATACTTAGTATTGGTGTATAACGGAGTCACCTAGTGCAG | 11400 fluorescence intensity (a.u.)
2 | ATATCAATCCGATGATATTAATTTTAGCAAATAAAATTTACGGAGTCACCTAGTGCAG | 5130 fluorescence intensity (a.u.)
3 | GCTTAATTAATTGATTCAGAAAATAAAATAGTGAAATAACCGGAGTCACCTAGTGCAG | 33400 fluorescence intensity (a.u.)
4 | TAAAATTAACGTGGACACTAATCTAGTTTAGACTTTGATTCGGAGTCACCTAGTGCAG | 15500 fluorescence intensity (a.u.)
5 | AATTAATAATTGCAATAGTTAGGTTATGAAGACTTCAGAGCGGAGTCACCTAGTGCAG | 15300 fluorescence intensity (a.u.)
6 | TATAAAATTATAGATAATATAACATGTTTGCATGATGTTTCGGAGTCACCTAGTGCAG | 5670 fluorescence intensity (a.u.)
7 | TCAATCAATTAATTAATTAATCGAATTGTGTTATATCTCTCGGAGTCACCTAGTGCAG | 51000 fluorescence intensity (a.u.)
8 | AAATTTTGAAATTGTTAATATGATATAAATGAGATATAGCCGGAGTCACCTAGTGCAG | 3970 fluorescence intensity (a.u.)
9 | CAATTAATTGCTTATCCGTGGCCTTGATCAATTACTGTGCCGGAGTCACCTAGTGCAG | 56600 fluorescence intensity (a.u.)
10 | ATATGATAATAATTATTTAAAGAAATAAATTTATTTTGGACGGAGTCACCTAGTGCAG | 28700 fluorescence intensity (a.u.)
11 | TCAAATACTGCTGATTATACATACCCACATGTGTTGAATGCGGAGTCACCTAGTGCAG | 3580 fluorescence intensity (a.u.)
12 | ACTGTGACACATGATGAACTGTTTATTTTGCATGATCTATCGGAGTCACCTAGTGCAG | 5480 fluorescence intensity (a.u.)
13 | TACTCCTGTTGATAGGTATATTGATCTGAATCATCTGGTACGGAGTCACCTAGTGCAG | 3790 fluorescence intensity (a.u.)
14 | GTCTAATTAGTCCATGATTAATTAGCCATAAGTTCTACAGCGGAGTCACCTAGTGCAG | 53100 fluorescence intensity (a.u.)
15 | TAAGTAATTATTTATTCTTTTCATATCATTTGATTCATTGCGGAGTCACCTAGTGCAG | 15400 fluorescence intensity (a.u.)
16 | GGATAGAATTGATTGAGCGAGAGAGAGAATTGAACACAAACGGAGTCACCTAGTGCAG | 21200 fluorescence intensity (a.u.)
17 | TCGAAAGTAATTAGTACTAGATTGATTGTCAGTTCAGTCTCGGAGTCACCTAGTGCAG | 53100 fluorescence intensity (a.u.)
18 | TTATTTGTGGCTTGAAGATTGACAGCTTTTGTTGATTGCTCGGAGTCACCTAGTGCAG | 9340 fluorescence intensity (a.u.)
19 | GATATGATGGGTACAAACTGTTATAAACTAACATGTCTATCGGAGTCACCTAGTGCAG | 5970 fluorescence intensity (a.u.)
20 | GGATTTGATTGGATAAGCCGCTCGTAAGGACACCGTGCCTCGGAGTCACCTAGTGCAG | 52300 fluorescence intensity (a.u.)
21 | TAGATACGAAAATTAATTGGAATTTTGGATTTGGATGGGACGGAGTCACCTAGTGCAG | 24500 fluorescence intensity (a.u.)
22 | AAAATTATATAATTATAATTTATTTTATTGCAACTTGATTCGGAGTCACCTAGTGCAG | 27000 fluorescence intensity (a.u.)
23 | AAAATAGTTAATACTCAATTAATCATGAGCTAATGGCTCACGGAGTCACCTAGTGCAG | 9240 fluorescence intensity (a.u.)

Reference: publication PMC7819943, “Rice protein-binding microarrays: a tool to detect cis-acting elements near promoter regions in rice”
